Screening results (PubChem)
M1 ag: human M1 muscarinic receptor agonists, primary screen, Fluo-8 calcium fluorescence, CHO-K1 cells, HTS | Muscarinic acetylcholine receptor M1 (Homo sapiens), P11229 | CHO-K1 hM1, agonist mode; 0% DMSO, 100% acetylcholine EC100 | activation, % at 3 µM | 360,000 compounds, 0.33% hits;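 active = activation above the run's mean compound activation plus 3 SD, cut at about 16% in these data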;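 also: peak over basal fluorescence ratio within a 140 s kinetic read after compound addition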
Target sequence (P11229 whole entry, looked up): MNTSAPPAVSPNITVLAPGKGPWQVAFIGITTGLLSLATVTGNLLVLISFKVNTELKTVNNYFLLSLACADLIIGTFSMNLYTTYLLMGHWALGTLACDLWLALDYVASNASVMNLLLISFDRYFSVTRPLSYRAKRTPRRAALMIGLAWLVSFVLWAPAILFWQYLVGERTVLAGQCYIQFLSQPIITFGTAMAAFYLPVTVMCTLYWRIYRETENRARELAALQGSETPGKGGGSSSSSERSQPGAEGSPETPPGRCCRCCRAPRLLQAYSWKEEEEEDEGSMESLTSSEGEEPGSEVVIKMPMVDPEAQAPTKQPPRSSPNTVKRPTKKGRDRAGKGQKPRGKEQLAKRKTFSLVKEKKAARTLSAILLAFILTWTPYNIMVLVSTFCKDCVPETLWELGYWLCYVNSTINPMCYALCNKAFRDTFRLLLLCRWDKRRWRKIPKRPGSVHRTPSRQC
M1 PAM parental: nonselective calcium activators in parental CHO-K1 cells, primary screen, counter-screen for M1 PAM project, cell-based, Fluo-8 calcium fluorescence, full deck, 1536-well; ATP EC20; 0% at ATP EC20, 100% at ATP max; activation, % at 3 µM; 360,000 compounds, 0.02% hits; AID 602247, 2012;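 active = activation above the run cutoff, the mean activation of all test compounds plus 3 SD, cut at about 40% in these data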;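 also: peak over basal fluorescence ratio in a 140 s read after ATP addition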
M1 antag: human M1 muscarinic receptor antagonists, primary screen, CHO-K1 cells, Fluo-8 calcium fluorescence, 1536-well | CHO-K1 hM1, ACh EC80 antagonist | 360,000 compounds, 1.3% hits | AID 588852, 2011 | Muscarinic acetylcholine receptor M1 (Homo sapiens), P11229 | inhibition, % at 3 µM;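 active = percent inhibition above its own plate's cutoff, namely the mean of that plate's compound wells plus 3 SD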;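 also: peak over basal fluorescence ratio during 140 s after agonist addition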
M1 ag parental: counter-screen for M1 agonists: effect in parental CHO-K1 cells; Fluo-8 calcium fluorescence; scaled to maximal ATP response, vehicle zero; activation, % at 3 µM; 360,000 compounds, 0.48% hits; in the data active = activation above about 15%;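 also: untransfected CHO-K1 host cells lacking M1 receptor as counterscreen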
M1 PAM: human M1 muscarinic receptor positive allosteric modulators, primary screen, CHO-K1 cells, Fluo-8 calcium fluorescence, 1536-well | Muscarinic acetylcholine receptor M1 (Homo sapiens), P11229 | CHO-K1 hM1, ACh EC20; 0% = ACh EC20, 100% = maximal ACh | activation, % at 3 µM | 360,000 compounds, 0.088% hits | AID 588819, 2011; in the data active = activation above about 19%, passing the limit was not always enough
CHO-K1 Ca antag: M1 antagonist counterscreen hit in parental CHO-K1 cells | ATP-induced calcium, Fluo-8 fluorescence | inhibition, % at 3 µM | 360,000 compounds, 0.6% hits;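 active = inhibition above a per-plate cutoff, the plate's mean sample inhibition plus 3 SD, cut at about 24% in these data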
A number is an active result. In the library only some 2.3% were active in any assay of this set; here they are far more common.

What do the screens show for `Cc1ccccc1Oc1ccc2c(c1)[C@@H]1C[C@H](N(C)C(=O)c3cccnc3)[C@H]([C@H](C)O)C(=O)N1CC2`?
M1 ag: inactive; M1 PAM parental: inactive; M1 antag: inactive; M1 ag parental: inactive; M1 PAM: inactive; CHO-K1 Ca antag: 32.6

How did COc1cc(/C=N/NC(=O)c2ccc(CN3c4cccc5cccc(c45)S3(=O)=O)cc2)cc(OC)c1O do in these assays?
M1 ag: inactive; M1 PAM parental: inactive; M1 antag: inactive; M1 ag parental: inactive; M1 PAM: inactive; CHO-K1 Ca antag: inactive

How did CCN(CC#CCC1(O)c2ccccc2-c2ccccc21)CCO do in these assays?
M1 ag: inactive; M1 PAM parental: inactive; M1 antag: inactive; M1 ag parental: inactive; M1 PAM: inactive; CHO-K1 Ca antag: inactive

What do the screens show for `COC(OC)C1(CCc2ccccc2)NC(=O)NC1=O` (centres undefined)?
M1 ag: inactive; M1 PAM parental: inactive; M1 antag: inactive; M1 ag parental: inactive; M1 PAM: inactive; CHO-K1 Ca antag: inactive

Results for CSc1ncc(OCc2ccccc2)c(=O)[nH]1 ?
M1 ag: inactive; M1 PAM parental: inactive; M1 antag: inactive; M1 ag parental: inactive; M1 PAM: inactive; CHO-K1 Ca antag: inactive

Results for CC1(C(=O)NCCc2c[nH]c3ccccc23)CCN1CC1CCCCC1 (centres undefined) ?
M1 ag: inactive; M1 PAM parental: inactive; M1 antag: inactive; M1 ag parental: inactive; M1 PAM: inactive; CHO-K1 Ca antag: inactive

What do the screens show for `O=C(/C=C/c1cccc([N+](=O)[O-])c1)OCC1CCCO1` (centres undefined)?
M1 ag: inactive; M1 PAM parental: inactive; M1 antag: inactive; M1 ag parental: inactive; M1 PAM: inactive; CHO-K1 Ca antag: inactive

How did O=[N+]([O-])c1ccc(N2CCN(C(=S)NCc3ccc(Cl)cc3)CC2)cc1 do in these assays?
M1 ag: inactive; M1 PAM parental: inactive; M1 antag: 37.2; M1 ag parental: inactive; M1 PAM: inactive; CHO-K1 Ca antag: inactive

What do the screens show for `CC1=C(C(=O)OC2CCCCC2)C(c2ccccc2Br)NC(=O)N1` (centres undefined)?
M1 ag: inactive; M1 PAM parental: inactive; M1 antag: inactive; M1 ag parental: inactive; M1 PAM: inactive; CHO-K1 Ca antag: inactive

What do the screens show for `O=C(NNC(=S)NC(=O)c1cccc([N+](=O)[O-])c1)c1ccc(O)cc1`?
M1 ag: inactive; M1 PAM parental: inactive; M1 antag: inactive; M1 ag parental: inactive; M1 PAM: inactive; CHO-K1 Ca antag: inactive

Results for CCC[C@@H](CN1CCC[C@H]1CN1C(N)=NC[C@H]1CC(C)C)N1C[C@@H]([C@H](C)CC)N(CCCC2CCCC2)C1=N ?
M1 ag: inactive; M1 PAM parental: inactive; M1 antag: 59; M1 ag parental: inactive; M1 PAM: inactive; CHO-K1 Ca antag: inactive

Results for Cc1cc(NC(=O)CS(=O)(=O)c2cn(Cc3cccc(C(F)(F)F)c3)c3ccccc23)no1 ?
M1 ag: 18; M1 PAM parental: inactive; M1 antag: inactive; M1 ag parental: inactive; M1 PAM: inactive; CHO-K1 Ca antag: inactive

Results for COc1ccc(C(=O)COC(=O)c2ccccc2O)c(OC)c1 ?
M1 ag: inactive; M1 PAM parental: inactive; M1 antag: inactive; M1 ag parental: inactive; M1 PAM: inactive; CHO-K1 Ca antag: inactive

How did COc1cccc(NC(=O)CN(C)C(=O)COc2ccccc2Cc2ccccc2)c1 do in these assays?
M1 ag: inactive; M1 PAM parental: inactive; M1 antag: inactive; M1 ag parental: inactive; M1 PAM: inactive; CHO-K1 Ca antag: inactive

Results for O=[N+]([O-])c1ccc(NC(=S)NCCc2ccccc2)cc1 ?
M1 ag: inactive; M1 PAM parental: inactive; M1 antag: 38.7; M1 ag parental: inactive; M1 PAM: inactive; CHO-K1 Ca antag: inactive

Results for O=C(Nc1ccccc1N1CCOCC1)c1cc(-c2ccco2)nc2ccccc12 ?
M1 ag: inactive; M1 PAM parental: inactive; M1 antag: 38; M1 ag parental: inactive; M1 PAM: inactive; CHO-K1 Ca antag: inactive

What do the screens show for `COc1ccc(N=C2C(=O)Nc3ccc(C)c(Br)c32)cc1`?
M1 ag: inactive; M1 PAM parental: inactive; M1 antag: inactive; M1 ag parental: inactive; M1 PAM: inactive; CHO-K1 Ca antag: 25.8

Results for O=C(Nc1nnc([C@H]2C[C@H](O)[C@@H](CO)O2)s1)C(c1ccccc1)c1ccccc1 ?
M1 ag: inactive; M1 PAM parental: inactive; M1 antag: inactive; M1 ag parental: inactive; M1 PAM: inactive; CHO-K1 Ca antag: inactive

What do the screens show for `CS(=O)(=O)N1CCN(C(=O)c2cc(-c3ccncc3)nc3ccc(Cl)cc23)CC1`?
M1 ag: inactive; M1 PAM parental: inactive; M1 antag: 30.7; M1 ag parental: inactive; M1 PAM: inactive; CHO-K1 Ca antag: inactive

What do the screens show for `CCOc1ccc(N(C(=O)c2ccc(S(=O)(=O)N3CCCC3)cc2)C2C=CS(=O)(=O)C2)cc1` (centres undefined)?
M1 ag: inactive; M1 PAM parental: inactive; M1 antag: inactive; M1 ag parental: inactive; M1 PAM: inactive; CHO-K1 Ca antag: inactive

How did C[N+]12CCC(CC1)C(OC(=O)C(O)(c1ccccc1)c1ccccc1)C2 (centres undefined) do in these assays?
M1 ag: inactive; M1 PAM parental: inactive; M1 antag: 98.2; M1 ag parental: inactive; M1 PAM: inactive; CHO-K1 Ca antag: inactive

Results for CNc1ccc(Br)cc1C(O)c1ccccc1 (centres undefined) ?
M1 ag: inactive; M1 PAM parental: inactive; M1 antag: inactive; M1 ag parental: inactive; M1 PAM: inactive; CHO-K1 Ca antag: inactive

How did N#Cc1c(N2CCOCC2)nc(-c2ccco2)c2c1CCCC2 do in these assays?
M1 ag: inactive; M1 PAM parental: inactive; M1 antag: inactive; M1 ag parental: inactive; M1 PAM: inactive; CHO-K1 Ca antag: 25

How did Cc1cc(C)c(OCC(=O)Nc2ccccc2N2CCOCC2)c(C)c1 do in these assays?
M1 ag: 18; M1 PAM parental: inactive; M1 antag: inactive; M1 ag parental: 17; M1 PAM: inactive; CHO-K1 Ca antag: inactive

How did CCOC(=O)c1cc(C(C)(C)C)n(CCCN2CCOCC2)c1C do in these assays?
M1 ag: inactive; M1 PAM parental: inactive; M1 antag: inactive; M1 ag parental: inactive; M1 PAM: inactive; CHO-K1 Ca antag: inactive

What do the screens show for `Cc1cc(C)nc(/N=C(\N)N(Cc2ccccc2)Cc2ccccc2)n1`?
M1 ag: inactive; M1 PAM parental: inactive; M1 antag: 100; M1 ag parental: inactive; M1 PAM: inactive; CHO-K1 Ca antag: inactive
